Compounds with a hit are over-represented: about 21% of the library has one in this group of screens.
HCV inhibitor: qHTS Assay for Inhibitors of Hepatitis C Virus (HCV) | Huh7.5.1 HCVcc-Cre infection, luciferase reporter, 44 h | Potency, µM (titrated, usually from 41.8 µM), without a hit: top-dose activity change, negative = inhibition, hits mostly inhibitors | actives 3.4% (n = 340,000) | AID 651820, 2012; note: potency is the fitted concentration of half-maximal effect; % is set by controls: 0 for no effect and ±100 for the full control effect
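Seed cells (1,000/well) for 4 h; treat with compound and infect with HCVcc-Cre, moi about 0.5. Incubate 44 h, then detect luciferase activity.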
Shiga inhibitor: A qHTS for Small Molecule Inhibitors of Shiga Toxin; Vero cells, Shiga toxin protein synthesis inhibition reporter; inhibition, % at 38.7 µM; actives 9.2% (n = 290,000); AID 2315, 2010; in the data active = inhibition mostly above about 28%, no sharp cut-off; inactive = mostly below about 43%; note: 0% is about no effect
HCMV inh: qHTS Assay for inhibitors of the human cytomegalovirus (HCMV); HFF cells, HCMV-luciferase reporter, 72 h; hits give low values; activity change, negative = inhibition, % at 57.5 µM; AID 1259415, 2018; actives 4.5% (n = 410,000); in the data active = activity change below about -60%; inconclusive = no clear call, values can overlap the other calls; inactive = above about -39%; note: % is set by controls: 0 for no effect and ±100 for the full control effect
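Luciferase read-out from HCMV-luciferase-infected HFFs (MOI 1 PFU/cell) 72 h post infection at 37C; compounds added after 16 h cell attachment; activity normalized between buffer-only basal and Salinomycin (10uM) inhibitor controls.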
Pf growth 48h: Primary qHTS for delayed death inhibitors of the malarial parasite plastid, 48 hour incubation | actives 5.9% (n = 310,000) | Potency, µM (highest dose often 28.7 µM), without a hit: top-dose activity change, negative = inhibition, most hits filed as inhibitors | P. falciparum luciferase growth in erythrocytes, 48 h; note: potency is the fitted concentration of half-maximal effect; % is set by controls: 0 for no effect and ±100 for the full control effect
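Compounds are pin-transferred into medium, infected erythrocytes (2% hematocrit, 0.1% parasitemia final) are added, and plates sit one parasite generation at 37 C in 5% CO2. Detection reagent is then added and luminescence measured.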
Cycloheximide cs: Cycloheximide Counterscreen for Small Molecule Inhibitors of Shiga Toxin; cell reporter, cycloheximide protein synthesis inhibition counterscreen; max response, %; actives 12% (n = 300,000); in the data active = max response mostly above about 13%, no sharp cut-off; inactive = mostly below about 14%; note: read at 38.3 µM for the half of the compounds with a filed dose; 0% is about no effect
Pf growth 96h: Primary qHTS for delayed death inhibitors of the malarial parasite plastid, 96 hour incubation | AID 504834, 2011 | P. falciparum luciferase reporter growth, 96 h | actives 6.9% (n = 320,000) | Potency, µM (doses to about 28.7 µM), without a hit: at the top dose activity change, negative = inhibition, actives largely listed as inhibitors; note: potency is the fitted concentration of half-maximal effect; % is set by controls: 0 for no effect and ±100 for the full control effect
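Infected RBCs, 2% Hct / 0.05% parasitemia final; luciferase-reporter P. falciparum; cpd 96 h, 37 C, 5% CO2; luciferase detection reagent; luminescence.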
Numbers without * were called inactive; ? = inconclusive; . = no result given; [ ] = remark or other dose. Unless noted, calls come from the whole dose curve; as a rule, active = well fitted inhibition curve with a large enough effect; inconclusive = small, poorly fitted or top-dose-only effect, or another doubt; inactive = no such curve, though single readings can be large or run the other way.

SMILES | HCV inhibitor | Shiga inhibitor | HCMV inh | Pf growth 48h | Cycloheximide cs | Pf growth 96h
CCN(CC)c1ccc(C=C2C(=O)N(C)C(=S)N(C)C2=O)o1 | 3% | 15 | 1 | 34% | -1 | 19%
CCc1ccc(S(=O)(=O)Nc2ccc(-c3nc4cccnc4s3)cc2)s1 | ? | 60* | 41 | 95% | 36* | 149%
CC1CN(S(=O)(=O)c2cc(C(=O)NCCCN3CCCC3=O)ccc2Cl)CC(C)O1 (configuration not stated) | -2% | . | -8 | . | . | .
COc1ccc(C2=C(Nc3ccc(C)cc3C)c3ccccc3C2=O)cc1 | . | . | 3 | . | . | .
COc1ccc(C(=O)Nc2cccc(C(=O)N/N=C/c3ccc(OC)cc3OC)c2)cc1 | ? | 47 | 16 | 140% | 39* | ?
CCOC(=O)c1[nH]c(C)c(CCC(=O)Nc2cccc(C(F)(F)F)c2)c1C | . | . | -24 | . | . | .
Cc1ccc2nc(-c3ccccc3Cl)cc(C(=O)Nc3cc(C)on3)c2c1 | 13µM* | 15 | -39 | ? | -2 | .
CCCCCC(=O)N1C[C@@H](O)[C@H](n2cc(COC(=O)c3ccccc3)nn2)C[C@@H]1c1ccc(Cl)cc1 | . | . | 43 | . | . | .
Cc1cccc(NS(=O)(=O)c2cccc(C(=O)N3CCCC(C(F)(F)F)C3)c2)c1 (configuration not stated) | 14% | . | -4 | -11% | . | -2%
Cc1cccc(NC(=O)CCCc2ccccc2)c1C | 3% | 32* | -20 | 9% | 23* | 35%
COc1cccc(C(=O)/C=C/Nc2ccc(S(=O)(=O)Nc3ccc(C(C)=O)cc3)cc2)c1 | -30% | 91* | -18 | 10µM* | 51* | 13µM*
Cc1ccc(C(=O)COC(=O)c2cnccn2)cc1 | 5% | -2 | -27 | 11% | -2 | .
COc1ccc(NC(=O)c2cc(=O)c3ccc(C)c(C)c3o2)cc1Cl | . | . | 2 | . | . | .
O=C(Nc1nc2c(F)cc(F)cc2s1)C1CC(=O)N(Cc2ccco2)C1 (configuration not stated) | -10% | 47 | 3 | 1% | 24* | 5%
O=C(N/N=C/c1ccccn1)c1ccc(NC(=O)c2ccc(F)cc2)cc1 | -18% | 25 | -3 | ? | 11 | -26%
O=C1CSc2nc3ccccc3n21 | 9% | 19 | 84 | 35% | 21* | -7%
CC(C)(C)SCCNC(=O)c1ccc(CN2CCc3ccccc3C2)cc1 | -30% | 54* | 53 | -37% | 44* | -3%
O=C(C[C@@H]1C[C@@H]2c3cc(NC(=O)c4ccc5c(c4)OCO5)ccc3O[C@@H]2[C@@H](CO)O1)NCc1cccnc1 | . | . | -13 | . | . | .
Cc1ccc(NC(=O)NCc2cccnc2)cc1C | 3% | 11 | 44 | 4% | 9 | 0%
COc1ccc(NC(=O)CSc2nccn2Cc2ccccc2)c(OC)c1 | -8% | 17 | -3 | -8% | 12 | -6%
COc1cc(OC)c(NC(=O)c2c(C)oc3ncn(C)c(=O)c23)cc1Cl | . | . | -19 | . | . | .
CC1(CCl)N([O-])C2=C(CCCC2)[N+]1=O (configuration not stated) | 7% | 23 | 75 | 2% | 14* | 50%
O=C(/C=C/c1ccccc1)c1cc(Br)ccc(=O)c1O | ? | 23 | -107* | . | -2 | ?
Cc1ccc(Nc2sc(C(=O)c3ccccc3)c(N)c2S(=O)(=O)c2ccccc2)c(C)c1 | . | . | -1 | . | . | .
CC(COc1ccc(C(C)C)cc1)NC(=O)c1ccc(Br)o1 (configuration not stated) | . | -5 | 11 | -14% | -1 | ?
SMILES | HCV inhibitor | Shiga inhibitor | HCMV inh | Pf growth 48h | Cycloheximide cs | Pf growth 96h
Oc1ccc(CCc2n[nH]c(=S)n2-c2ccc(F)cc2)cc1 | 14% | -4 | ? | -5% | 1 | -1%
COc1ccc(CN=C(N)N=C(N)N)cc1Cl | ? | -14 | ? | ? | -1 | 24%
Cc1cc(OCC(=O)NCc2ccccn2)c2c(C)c(C)c(=O)oc2c1 | ? | -5 | 27 | ? | 1 | ?
Cc1cc(C(=O)N/N=C/c2ccc(C)s2)n[nH]1 | 3% | 86* | 79 | 93% | 29 | ?
COc1ccc(-n2c(C)cc(C3=NNC(=NC4CC4)SC3)c2C)cc1 | ? | 85* | -71* | ? | 40* | -23%
O=c1[nH]c(CN2CCN(Cc3ccc4c(c3)OCO4)CC2)nc2ccccc12 | 5% | -10 | 15 | -10% | 8.6* | 8%
CCCCN(C(=O)c1ccc(S(=O)(=O)N(CC)CC)cc1)c1c(N)n(CCC)c(=O)[nH]c1=O | -16% | 23 | -6 | -10% | 3 | 11%
Cc1cccc(OCC(=O)Nc2c(C(=O)Nc3ccc(F)cc3)oc3ccccc23)c1 | . | . | 31 | . | . | .
COC1=C(c2ccccc2)C(=O)c2ccccc2C1=O | ? | 12 | -28 | 1.5µM* | -2 | 1.2µM*
CC(=O)Nc1cccc(/C(C)=N/NC(=S)NC(C)C)c1 | ? | 67* | -3 | 28% | 28* | 49%
COc1ccccc1-c1cnc(C(O)c2ccc(Cl)cc2)[nH]1 (configuration not stated) | . | . | 0 | . | . | .
COc1ccccc1C(=O)NCC(=O)N/N=C/c1cccc(Cl)c1 | -2% | 9 | -23 | 5% | 4 | 2.1µM*
O=C(NCc1ccc(F)c(F)c1)c1cnc(N2CCN(CCc3ccccc3)C2=O)o1 | . | . | 3 | . | . | .
CN1C(=O)c2c(sc3c2CC(C)(C)SC3)N2CCN=C12 | 11µM* | -19 | -5 | 17% | -4 | .
Cc1ccc(-c2csc(Nc3ccc(S(N)(=O)=O)cc3)n2)o1 | -7% | -3 | 9 | -2% | 10 | 1%
Cc1nc2sc(C(c3cccs3)N3CCN(c4cccc(Cl)c4)CC3)c(O)n2n1 (configuration not stated) | -29% | -5 | -62* | -6% | -1 | ?
CN(C)CCNC(=O)C1CCN(S(=O)(=O)c2ccc3ccccc3c2)CC1 | -15% | -16 | 34 | 50% | 0 | -18%
CC(C)COC(=O)c1ccc(NC(=O)C2C3CCC(C3)C2C(=O)O)cc1 (configuration not stated) | 8% | 74* | -2 | 79% | 62* | 14%
O=C(Nc1nnc(-c2ccco2)o1)c1ccc([N+](=O)[O-])s1 | 8.9µM* | 31 | -38 | -23% | -2 | 12µM*
CC1=CC(=Nc2c(C)n(C)n(-c3ccccc3)c2=O)C=C(C)C1=O | 32% | -7 | -75* | 7% | 5 | ?
COc1ccccc1C1c2ccc3ccccc3c2Oc2ncn(CCCO)c(=N)c21 (configuration not stated) | ? | -19 | . | 7.4µM* | -8 | 2.6µM*
CC1(C)CC2(CC(c3ccccc3F)c3cc(Cl)c(O)cc3O2)NC(=S)N1 (configuration not stated) | ? | -20 | ? | ? | -7 | ?
C=CCN(C(=O)c1csnn1)C(C(=O)NCc1ccc(F)cc1)c1ccccc1F (configuration not stated) | -9% | 15 | 32 | 7% | -4 | ?
Cc1cc(C)c2nc(NNC(=O)c3cc(-c4cccs4)nc4ccccc34)sc2c1 | 10µM* | -15 | -21 | 1.9µM* | -3 | 3.3µM*
CC(C)Oc1ccc(CCN)cc1Cl | 6% | -8 | 1 | 4% | -2 | -23%

Bioassay records: PubChem BioAssay, National Center for Advancing Translational Sciences (NCATS)
